“And” between values parts separate entries of the source, which are not always exact repeats. Equal values may be shown once. Records with an inconclusive call do not appear. Where a structure was tested more than once in an assay, its records may differ in their call. The source made the active and inactive calls. Calls come from the whole dose curve; as a rule, active = well fitted curve in the direction sought with a large enough effect in the repeat runs; inconclusive = weak or mixed curves; inactive = no such curve, though single readings can be large; an effect the other way counts as inactive or inconclusive.
Key:
[1] = Human pregnane X receptor (PXR) small molecule agonists, qHTS cell viability counter screen (AID 1346977); details: PXR-Luc HepG2 viability, CellTiter-Fluor, 24 h; series mostly up to 92.4 µM; note: nearly all actives have a fitted effect of over 50% in size; note: potency is the fitted concentration of half-maximal effect
In short: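 Fluorescence read-out (CellTiter-Fluor) of viability in PXR-Luc HepG2 cells, multiplexed with the luciferase agonist read. Compounds in DMSO added after 5hr plating; 24hr total exposure at 37C, 5% CO2.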

[2] = Caspase-3/7 induction in HepG2 cells by small molecules, qHTS assay (AID 1346978); details: HepG2 caspase-3/7 activation, Caspase-Glo luminescence, 17 h; series mostly up to 92.4 µM; note: nearly all actives have a fitted effect of over 15% in size
In short: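 Wild-type HepG2 cells, 2,000/well, settled 5 hr at 37 C and 5% CO2, then compound-treated for 17 hr; caspase-3/7 activity read by luminescent Caspase-Glo 3/7 after 30 min at room temperature.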

[3] = Caspase-3/7 induction in CHO-K1 cells by small molecules, qHTS cell viability counter screen (AID 1346979); details: CellTiter-Fluor fluorescence, 17 h; series mostly up to 92.4 µM; note: nearly all actives have a fitted effect of over 35% in size; note: potency is the fitted concentration of half-maximal effect
In short: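 CHO-K1 wt, 1,500 cells/well; 5hr pre-incubation 37C/5% CO2; compound pin transfer (DMSO); 16hr exposure; CellTiter-Fluor added, 1hr, fluorescence read.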

[4] = Caspase-3/7 induction in CHO-K1 cells by small molecules, qHTS assay (AID 1346980); details: CHO-K1 caspase-3/7 induction, Caspase-Glo luminescence, 17 h; series mostly up to 92.4 µM; note: nearly all actives have a fitted effect of over 15% in size
In short: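 Wild-type CHO-K1 cells exposed to compounds for 17hr at 37 C, 5% CO2. Caspase-3/7 activity then measured by Caspase-Glo 3/7 luminescence after 30min at room temperature.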

[5] = molecular target: Nuclear receptor subfamily 1 group I member 2 (Homo sapiens) (UniProt O75469); assay: Human pregnane X receptor (PXR) small molecule agonists, qHTS assay (AID 1346982); details: PXR-Luc HepG2, CYP3A4 luciferase reporter, 24 h; series mostly up to 92.4 µM; note: nearly all actives have a fitted effect of over 35% in size; note: potency is the fitted concentration of half-maximal effect
In short: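 Agonist mode: luminescence from ONE-Glo after 24 h compound exposure at 37C in HepG2 cells carrying hPXR-responsive CYP3A4 luciferase, plated in charcoal-stripped serum medium 5 h beforehand.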

[6] = Caspase-3/7 induction in HepG2 cells by small molecules, qHTS cell viability counter screen (AID 1346981); details: CellTiter-Fluor fluorescence, 17 h; series mostly up to 92.4 µM; note: nearly all actives have a fitted effect of over 30% in size
In short: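 CellTiter-Fluor fluorescence measured viability in the same wells used for Caspase-Glo 3/7. HepG2 (wild type) at 2,000 cells/well were pre-incubated 5 hr, dosed, and given reagent at 16 hr, with 1 hr further at 37C.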

[7] = molecular target: Cytochrome P450 2D6 (Homo sapiens) (UniProt P10635); assay: Cytochrome P450 Family 2 Subfamily D Member 6 (CYP2D6) small molecule antagonists: luciferase reporter qHTS assay (AID 1671196); details: P450-Glo CYP2D6 enzyme assay, luciferin luminescence, 1 h; series mostly up to 115 µM; note: nearly all actives have a fitted effect of over 50% in size; note: potency is the fitted concentration of half-maximal effect
In short: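 CYP2D6 activity was followed as luminescence from its luciferin product after a 1 h NADPH-driven reaction at room temperature. Enzyme-substrate mix and compound were pre-incubated for 10 min, and the signal was read 20 min after adding detection reagent.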

[8] = molecular target: Nuclear receptor subfamily 1 group I member 2 (Rattus norvegicus) (UniProt Q9R1A7); assay: Rat pregnane X receptor (rPXR) activation by small molecules, qHTS assay (AID 1346983); details: rPXR luciferase reporter cells, One-Glo luminescence, 24 h; stronger effect = higher value; note: nearly all actives have a fitted effect of over 20% in size
In short: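 Cell-based rPXR activation assay: rPXR cells, 2,000 per well, rested 5hr at 37 C, then exposed to compounds in DMSO for 24 hr at 37 C. Luciferase activity read by One-Glo luminescence after 30 min at room temperature.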

[9] = molecular target: Nuclear receptor subfamily 1 group I member 2 (Homo sapiens) (UniProt O75469); assay: CYP3A4 induction through human pregnane X receptor (PXR) by small molecules, qHTS assay (AID 1346984); details: DPX-2 HepG2 PXR, CYP3A4-luciferin luminescence, 24 h; series mostly up to 46.1 µM; note: nearly all actives have a fitted effect of over 40% in size
In short: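 Read-out is luminescence after One-Glo addition, following a 3 hr, 37C incubation with Luciferin-IPA CYP3A4 substrate (3uM final). Before that, compounds were on DPX-2 cells (HepG2 co-transfected with PXR element plus CYP3A4-promoter luciferase) for 24 hr at 37C.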

[10] = molecular target: Nuclear receptor subfamily 1 group I member 2 (Homo sapiens) (UniProt O75469); assay: Human pregnane X receptor (PXR) activation by small molecules, qHTS assay (AID 1346985); details: DPX-2 HepG2 CYP3A4-luciferase, 24 h; series mostly up to 38.3 µM; note: nearly all actives have a fitted effect of over 40% in size
In short: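 DPX-2 cells (HepG2 co-transfected with a PXR response element and a CYP3A4-promoter luciferase construct) were seeded at 2,000 per well, rested 5 hr at 37C, then exposed to DMSO-dissolved compounds for 24 hr. Activation was read as luciferase luminescence.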
% is set by controls: 0 for no effect and ±100 for the full control effect.

Sequence of Nuclear receptor subfamily 1 group I member 2 (Homo sapiens) (O75469 whole entry, looked up): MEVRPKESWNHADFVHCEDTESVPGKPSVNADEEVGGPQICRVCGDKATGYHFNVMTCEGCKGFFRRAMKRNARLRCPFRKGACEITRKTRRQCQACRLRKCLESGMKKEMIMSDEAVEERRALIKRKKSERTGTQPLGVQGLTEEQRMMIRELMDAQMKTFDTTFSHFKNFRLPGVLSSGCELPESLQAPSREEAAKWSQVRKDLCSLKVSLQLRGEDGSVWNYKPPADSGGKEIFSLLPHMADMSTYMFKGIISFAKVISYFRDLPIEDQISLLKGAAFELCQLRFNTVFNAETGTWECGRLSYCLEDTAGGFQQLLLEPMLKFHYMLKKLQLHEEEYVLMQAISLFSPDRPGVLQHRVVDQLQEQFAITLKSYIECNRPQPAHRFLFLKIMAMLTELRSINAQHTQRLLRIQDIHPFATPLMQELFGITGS
Sequence of Cytochrome P450 2D6 (Homo sapiens) (P10635 whole entry, looked up): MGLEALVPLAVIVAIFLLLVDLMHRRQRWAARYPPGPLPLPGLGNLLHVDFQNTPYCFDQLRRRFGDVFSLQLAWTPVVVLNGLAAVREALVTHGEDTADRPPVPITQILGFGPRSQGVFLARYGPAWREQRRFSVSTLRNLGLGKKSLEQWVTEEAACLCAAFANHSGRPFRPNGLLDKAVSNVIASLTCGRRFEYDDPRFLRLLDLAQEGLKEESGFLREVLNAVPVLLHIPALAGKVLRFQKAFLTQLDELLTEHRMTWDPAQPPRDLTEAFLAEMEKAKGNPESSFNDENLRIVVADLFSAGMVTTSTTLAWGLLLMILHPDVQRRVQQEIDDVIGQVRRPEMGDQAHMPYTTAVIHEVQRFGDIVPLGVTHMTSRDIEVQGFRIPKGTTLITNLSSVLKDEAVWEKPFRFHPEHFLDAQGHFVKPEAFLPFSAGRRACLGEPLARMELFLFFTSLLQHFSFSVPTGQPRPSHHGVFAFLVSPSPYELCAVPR
Sequence of Nuclear receptor subfamily 1 group I member 2 (Rattus norvegicus) (Q9R1A7 whole entry, looked up): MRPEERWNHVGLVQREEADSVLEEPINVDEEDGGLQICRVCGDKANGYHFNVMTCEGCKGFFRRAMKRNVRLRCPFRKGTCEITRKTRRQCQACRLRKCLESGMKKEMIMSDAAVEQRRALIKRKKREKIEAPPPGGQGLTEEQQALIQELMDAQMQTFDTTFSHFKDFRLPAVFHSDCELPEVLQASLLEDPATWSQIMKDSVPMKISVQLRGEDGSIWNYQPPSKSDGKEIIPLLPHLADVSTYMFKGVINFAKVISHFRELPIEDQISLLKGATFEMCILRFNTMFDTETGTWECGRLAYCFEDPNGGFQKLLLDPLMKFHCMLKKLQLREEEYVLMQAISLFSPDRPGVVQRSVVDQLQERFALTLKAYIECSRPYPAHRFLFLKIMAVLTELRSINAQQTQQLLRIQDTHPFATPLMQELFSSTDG

C[Si](C)(C)N[Si](C)(C)C
inactive: Potency [1] | Potency [2] | Potency [3] | Potency [4]
60.6 µM (active) and inactive: Potency [5]

CCCCCCCCO
inactive: Potency [1] | Potency [2] | Potency [3] | Potency [4] | Potency [5]

N#CCC(=O)O
inactive: Potency [2] | Potency [3] | Potency [4]

O=C1O[C@H]([C@H](O)CO)C(O)=C1O
inactive: Potency [1] | Potency [2] | Potency [3] | Potency [4] | Potency [5]

CC(=O)C(C)C
inactive: Potency [1] | Potency [2] | Potency [4] | Potency [5]
63.4 µM (active) and inactive: Potency [3]

Cc1ccccc1C=O
inactive: Potency [1] | Potency [2] | Potency [3] | Potency [4] | Potency [5]

CC/C=C(\C(=O)N[C@@H]1C(=O)N2C(C(=O)OCOC(=O)C(C)(C)C)=C(COC(N)=O)CS[C@H]12)c1csc(N)n1
inactive: Potency [1] | Potency [2] | Potency [3] | Potency [4] | Potency [6] | Potency [5] | Potency [7]

CN1Cc2c(N)cccc2C(c2ccccc2)C1 (stereo unspecified)
inactive: Potency [1] | Potency [2] | Potency [3] | Potency [4] | Potency [5] | max activation [8] -2.53% | Potency [9] | outcome [10]

NC1CCCCC1N (stereo unspecified)
inactive: Potency [2] | Potency [3] | Potency [4]

CCN(CC)CCNC(=O)c1ccc(N)cc1
inactive: Potency [2] | Potency [3] | Potency [4]

CC1(C)[C@@H](O[C@H]2O[C@H](C(=O)O)[C@@H](O)[C@H](O)[C@H]2O[C@@H]2O[C@H](C(=O)O)[C@@H](O)[C@H](O)[C@H]2O)CC[C@]2(C)[C@H]3C(=O)C=C4[C@@H]5C[C@@](C)(C(=O)O)CC[C@]5(C)CC[C@@]4(C)[C@]3(C)CC[C@@H]12
inactive: Potency [1] | Potency [2] | Potency [3] | Potency [4] | Potency [5] | max activation [8] -0.648% | Potency [9] | outcome [10] | Potency [7]

CC(COCC(C)OC(=O)c1ccccc1)OC(=O)c1ccccc1 (stereo unspecified)
inactive: Potency [1] | Potency [2] | Potency [3] | Potency [4] | Potency [5] | Potency [7]

CC(=O)Nc1ccc(CC(=O)O)cc1
inactive: Potency [1] | Potency [2] | Potency [3] | Potency [4] | Potency [5] | max activation [8] -3.84% | Potency [9] | outcome [10]

COC(=O)/C=C\C(=O)OC
inactive: Potency [1] | Potency [2] | Potency [3] | Potency [4] | Potency [5] | Potency [7]

CCCCC(=O)O
inactive: Potency [1] | Potency [2] | Potency [3] | Potency [4] | Potency [6] | Potency [5] | Potency [7]

CCCOCC(C)O (stereo unspecified)
inactive: Potency [1] | Potency [2] | Potency [3] | Potency [4] | Potency [5] | Potency [7]

CC(CN1c2ccccc2Sc2ccccc21)N(C)C (stereo unspecified)
active: Potency [1] 44.7 µM and 48.6 µM | Potency [3] 61.1 µM
inactive: Potency [2] | Potency [4]
19.3 µM (active) and inactive: Potency [5]

COc1ccccc1[N+](=O)[O-]
inactive: Potency [1] | Potency [2] | Potency [3] | Potency [4] | Potency [5] | Potency [7]

COCN(COC)c1nc(N(COC)COC)nc(N(COC)COC)n1
active: Potency [5] 54.5 µM
inactive: Potency [1] | Potency [2] | Potency [3] | Potency [4] | Potency [7]

NCCNCCNCCN
inactive: Potency [1] | Potency [2] | Potency [3] | Potency [4] | Potency [6] | max activation [8] -2.83%

CC(=O)OC(C)(C)C1CC=C(C)CC1 (stereo unspecified)
inactive: Potency [1] | Potency [2] | Potency [3] | Potency [4] | Potency [5]

CC(=O)OCCC(C)C
inactive: Potency [1] | Potency [2] | Potency [3] | Potency [4] | Potency [5]

C=C1C[C@]23C[C@@]1(O)CC[C@H]2[C@@]12C=C[C@H](O)[C@@](C)(C(=O)O1)[C@H]2[C@@H]3C(=O)O
inactive: Potency [2] | Potency [3] | Potency [4] | Potency [6]

COc1ccc(N)c(OC)c1
inactive: Potency [1] | Potency [2] | Potency [3] | Potency [4] | Potency [5]

Cc1cc(CC(=O)O)n(C)c1C(=O)c1ccc(Cl)cc1
inactive: Potency [1] | Potency [2] | Potency [3] | Potency [4] | Potency [6] | max activation [8] -4.94% and -11.5%

CN=C(NC#N)NCCSCc1nc[nH]c1C
inactive: Potency [2] | Potency [3] | Potency [4] | Potency [6]
active: Potency [7] 31.4 µM and 15.5 µM

N[C@@H](Cc1cc(I)c(Oc2ccc(O)c(I)c2)c(I)c1)C(=O)O
inactive: Potency [2] | Potency [3] | max activation [8] -2.4% | Potency [7]
inactive and 63.7 µM (active): Potency [5]

C[n+]1ccn(CCO)c1
inactive: Potency [2] | Potency [3] | Potency [4] | Potency [5] | Potency [7]

CCCN(CCC)C(=O)SCC
inactive: Potency [2] | Potency [3] | Potency [4] | Potency [5] | Potency [7]

CCCCCCCCC(=O)O
inactive: Potency [2] | Potency [4] | Potency [5]

C=C(CC(=O)O)C(=O)O
inactive: Potency [2] | Potency [3] | Potency [4] | Potency [6]
